# Source: ChEMBL document CHEMBL3988442, “University of Dundee, Small-Polar-MMV Screening Library” (2021)
# Screen size: about 48,000 compounds; about 13,000 (27%) showed an effect of 50% or more. The list shows a part of the results.
# System: Wolbachia pipientis
# Assay: Anti-Wolbachia Cell-Based Screen
# Format: functional
# Set-up: scale not given: in the data most compounds retested in dose-response had high values
# Details: 5 µM
row,SMILES,Percent Effect
1,COc1ccc(CN2CCCCC2CNC(=O)OC(C)(C)C)cc1F (stereo not given),23.02%
2,COCCn1c(=O)n(Cc2ccccc2C)c2cc(C(=O)O)ccc21,-8.391%
3,O=C(c1ccncc1F)N1C[C@H]2CC[C@@H]1CN(Cc1cccnc1)C2,-17.68%
4,CO[C@@H]1CCN(S(=O)(=O)c2cn(C)cn2)[C@H]1Cc1cnn(C)c1.O=C(O)C(F)(F)F,2.669%
5,CCc1ccc(NC(=O)N2Cc3c(CN(C)C)nn(C)c3C2)cc1.O=C(O)C(F)(F)F,-20.31%
6,CC1(C)COCCN1C(=O)CCc1nc(-c2ccc(Cl)cc2)no1,-5.513%
7,CC(C)CC(=O)N1CC(=O)N(CCc2ccccc2)CC(O)C1 (stereo not given),118.7%
8,COCC(=O)N1CCCC2(CCN(CCN3CCCC3)CC2)C1.O=C(O)C(F)(F)F.O=C(O)C(F)(F)F,18.87%
9,FC(F)C(F)(F)COCc1ncnn1-c1ccc2c(c1)OCO2,-0.1872%
10,Cc1ccc(CN2CC[C@H]3[C@H]2CCN3S(C)(=O)=O)s1.O=C(O)C(F)(F)F,-3.604%
11,CCN(Cc1ccc2c(c1)OCO2)S(=O)(=O)N(C)C,94.54%
12,COCCC(=O)N1CCc2c(CNc3ncccn3)cncc2C1.Cl,-6.28%
13,CO[C@@H]1CCN(Cc2ccc(C)o2)[C@H]1Cc1ccccc1.O=C(O)C(F)(F)F,10.3%
14,Nc1nc2c(c(NC(=O)Nc3cccc(Cl)c3)n1)CCCC2,7.303%
15,CNc1ncccc1CN1CCCCC1c1ccnc(N)n1 (stereo not given),116.5%
16,CS(=O)(=O)N1CCC2(CCN(Cc3nccs3)CC2)CC1.O=C(O)C(F)(F)F,12.17%
17,COCCOCCNS(=O)(=O)C1CS(=O)(=O)c2ccccc21 (stereo not given),2.377%
18,Cn1ccnc1CCNS(=O)(=O)c1cccnc1,3.045%
19,COc1ccccc1CC1CCCN(CC(N)=O)C1 (stereo not given),-5.386%
20,CN(Cc1n[nH]c(=O)n1Cc1ccccc1F)S(C)(=O)=O,-17.4%
21,Cc1cccc(OC2CCN(C(=O)CNC(=O)N(C)C)CC2)c1,0.03491%
22,CN1CC(C(=O)NCCc2ccc(F)c(Br)c2)CC1=O (stereo not given),95.91%
23,Cc1cc(C(=O)N2C[C@@H]3COC[C@]3(c3nnc(C(C)C)o3)C2)on1,3.18%
24,O=S(=O)(c1cccnc1)N1CCC(OCCCc2ccccc2)C1 (stereo not given),-0.692%
25,CCn1ncc(S(=O)(=O)N[C@@H]2CCC[C@@H](n3ccnc3)[C@@H]2O)c1C,136.1%
26,O=C(NCC1CC1)C1=NOC2(CCN(S(=O)(=O)c3cccs3)C2)C1 (stereo not given),6.398%
27,CCOc1ccccc1C(=O)N1CCCC(O)(CN(C)C)C1 (stereo not given),8.806%
28,Cc1ccnc(NC(=O)c2ccc(C)o2)c1,-0.4749%

row,SMILES,Percent Effect
1,O=c1[nH]nc2c(N3CCC(NC4CCOCC4)CC3)nccn12,113.4%
2,CC(O)CN(Cc1cccc(C(=O)N(C)C)c1)c1ccccc1 (stereo not given),9.156%
3,COC(=O)CCN(CC1CCCO1)C(=O)Cc1ccc(OC)c(OC)c1 (stereo not given),2.857%
4,CC1(C)[C@H](Cc2cc(CO)on2)C[C@@H]1NCc1ccc(CO)o1,-1.541%
5,CN1CC2(CCCCN2C(=O)c2ccsc2)CC1=O (stereo not given),106.9%
6,CN1CC[C@]2(CN(S(C)(=O)=O)C[C@H]2c2ccccc2)C1=O,102.2%
7,CC(=O)N1CC[C@@]2(O)CCCC[C@H]2[C@@H]1c1ccc2c(c1)OCO2,121.2%
8,COc1ccccc1CC(=O)NC(CC(=O)O)c1ccc(F)cc1 (stereo not given),7.485%
9,O=C(O)C(F)(F)F.O=C(c1ccccn1)N1CCOC2(COCCN(Cc3cc[nH]n3)C2)C1 (stereo not given),-2.383%
10,CC(C)c1nc(CNc2ccc(CNS(C)(=O)=O)cc2)cs1,-10.73%
11,CC(CCN1CCC(n2cc(CCO)nn2)CC1)c1ccccc1 (stereo not given),92.59%
12,COc1ccc(C2CCCN2C(=O)Nc2ccc(OC)nc2)cc1 (stereo not given),2.775%
13,CCOCc1ccc(NC(=O)C(C)C)cc1,2.83%
14,CCS(=O)(=O)N1CCOC2(CCCN(c3cccc(C#N)c3)C2)C1 (stereo not given),-4.449%
15,CN1C[C@@H](NC(=O)c2ccccc2)C[C@H]1c1nc(-c2cnccn2)no1,-2.532%
16,CC(=O)Nc1nc(C)c(S(=O)(=O)NCCc2cccnc2)s1,82%
17,O=C(CSc1nnc[nH]1)NCc1cccs1,-6.872%
18,O=C(CN1CCS(=O)(=O)CC1)NC1CCCCc2ccccc21 (stereo not given),-11.03%
19,Cc1cnn(-c2ccc(S(=O)(=O)N(C)CC(C)(CO)CO)cc2F)c1,-2.822%
20,OC1CCN(Cc2cc3c(cc2Br)OCCO3)CC1,23.9%
21,O=C(CN1CCCCCC1)NCCSc1cnn[nH]1,-5.638%
22,O=S(=O)(c1ccc(F)c(F)c1)n1cc(Cl)cn1,96.85%
23,CC(CC#N)n1ccc(C(F)(F)F)n1 (stereo not given),86%
24,CN1CC(C)(C)CN(C(=O)CCc2ccccc2)CC1=O,83.23%
25,COCC(c1ccccn1)N(C)C(=O)c1cc(-c2ccc(O)cc2)n[nH]1 (stereo not given),-10.51%
26,CCCN(C(=O)c1ccncc1)c1nc2c(s1)CCc1c-2cnn1C,62.27%
27,Cc1ccc(Oc2ncccc2CNC2CCSCC2)cn1,-8.046%
